Source: PubChem
TcdB inh – inhibitors of Clostridioides difficile toxin B glycohydrolase; AID 652162; actives 0.24% (n = 350,000); TcdB glycohydrolase enzymatic assay, plate reader; inhibition, % at 9.99 µM; in the data active = inhibition above about 10%
BioA inh – BioA (M. tuberculosis) enzyme inhibition; purified M. tuberculosis BioA enzyme, plate reader; inhibition, % at 9.99 µM; actives 0.096% (n = 360,000); AID 602481; in the data active = inhibition above about 40%; inconclusive = no clear call, values can overlap the other calls
PrP 5UTR inh – inhibition of PrP 5' UTR reporter expression | AID 488862 | actives 0.35% (n = 340,000) | inhibition, % (test concentration not listed) | cell-based PrP 5' UTR mRNA reporter, plate reader; in the data active = inhibition above about 52%; note: 0 = median of the neutral control wells
Y pestis TopoI – blocks Yersinia pestis topoisomerase I activity | Y. pestis Topo-I cleavage product accumulation, plate reader | actives 0.064% (n = 360,000) | activity, % at 10 µM; in the data active = activity above about 50%, passing the limit was not always enough; inconclusive = no clear call, values can overlap the other calls
PrP 5UTR single – prion 5' UTR mRNA inhibition, cherry-pick retest; inhibition, % at 2.5 µM; AID 504592; shares compounds with PrP 5UTR inh; actives 48% (n = 1,100); cell-based prion protein 5' UTR reporter, plate reader; in the data active = inhibition above about 54%; inconclusive = no clear call, values can overlap the other calls
* marks the source's active call; other numbers are inactive results; ? = inconclusive; nt = not tested or not shown. Only some compounds are listed: those with a hit (about 0.57% of all), similar ones and a draw of the others.

SMILES	TcdB inh	BioA inh	PrP 5UTR inh	Y pestis TopoI	PrP 5UTR single
COc1cc(OC)c2c(-c3cccc(-c4ccc(C(C)=O)cc4)c3)cc(=O)oc2c1	nt	-2	64*	1	93*
Cc1ccc(/C=N/Nc2cccc(C(=O)O)c2)s1	nt	-1	40	-12	nt
CC(=O)O[C@@]12CO[C@@H]1C[C@H](O)[C@@]1(C)C(=O)[C@H](O)C3=C(C)[C@@H](OC(=O)[C@H](O)[C@@H](NC(=O)c4ccccc4)c4ccccc4)C[C@@](O)([C@@H](OC(=O)c4ccccc4)C12)C3(C)C (stereo partly specified)	0	1	1	25	nt
CCCc1ccc(-c2ccc(F)c(N)c2)nc1	nt	0	59*	6	?
O=C(CSc1ncn[nH]1)Nc1ncc(C(F)(F)F)cc1Cl	1	nt	75*	8	-11
CC(=O)OCCCCCCCCCCC[N+]1(C)CCCCC1	1	nt	-24	4	nt
Cc1ccc(S(=O)(=O)Nc2ccc3c(c2)C(=O)N([C@@H](C)CO)C[C@H](C)[C@@H](CN(C)Cc2ccncc2)OCCCC[C@@H](C)O3)cc1	-6	-1	nt	nt	nt
CC(C)C[C@H]1CNC(=S)N1CC1CCCN1C[C@H](Cc1ccc(O)cc1)N1C[C@H](Cc2ccccc2)N(CC2CCCCC2)C1=S (stereo partly specified)	0	-1	67*	14	-3
CC(C)NC(=O)Nc1cccc2c1O[C@H](CN(C)S(=O)(=O)c1ccc(Cl)cc1)[C@@H](C)CN([C@@H](C)CO)C2=O	0	-3	nt	nt	nt
COc1ccc(-n2ncc3c(N(C)C4CCCCC4)ncnc32)cc1	-1	17	78*	29	66*
CC(C)(C)[S@@](=O)N1Cc2cc(C(=O)NCc3ccccc3F)nc(-c3cccc(-c4cccnc4)c3)c2[C@H]1CCO	1	8	nt	nt	nt
O=C(/C=C/c1ccccc1)Nc1cc(NC(=O)/C=C/c2ccccc2)cc(C(=O)O)c1	0	3	-14	-8	nt
CC(C)C[C@H]1CNC(=S)N1C[C@H]1CCCN1C[C@H](Cc1ccccc1)N1C[C@H](Cc2ccc(O)cc2)N(CC2CCCCC2)C1=S	0	13	nt	nt	nt
Cc1nn(-c2ccccc2)c2c1CC(=O)Nc1ccccc1-2	1	nt	64*	0	80*
COc1ccc(NC(=O)CN2C(=O)NC(C)(c3ccc(C)cc3)C2=O)c([N+](=O)[O-])c1 (stereo unspecified)	1	0	-82	-16	nt
COC(C(=O)C(O)C(C)O)C1Cc2cc3cc(OC4CC(OC5CC(O)C(O)C(C)O5)C(O)C(C)O4)c(C)c(O)c3c(O)c2C(=O)C1OC1CC(OC2CC(OC3CC(O)C(OC)C(C)O3)C(O)C(C)O2)C(O)C(C)O1 (stereo unspecified)	-13	nt	70*	26	71*
CC(C)(C)n1ncc2c(=O)n(CC(=O)OCc3ccccc3)cnc21	nt	-1	60*	1	30
ClCCCc1cn(C[C@H]2CC[C@@H]([C@@H]3CC[C@H](Cn4cc(CCCCl)nn4)O3)O2)nn1	1	0	68*	4	-13
Cc1ccc(S(=O)(=O)N(C)C[C@H]2OCCCC[C@H](C)Oc3ccc(NS(=O)(=O)c4c(C)noc4C)cc3C(=O)N([C@@H](C)CO)C[C@H]2C)cc1	-1	-2	nt	nt	nt
Cc1nc(SCC(=O)Nc2nc3ccccc3s2)c(C#N)c(C)c1C	0	nt	93*	3	93*
CCCS(=O)(=O)N1CCC(C(=O)NC2CCCC(C)C2C)CC1 (stereo unspecified)	nt	-1	1	-4	nt
Cc1ccc(/C=C2/SC(=S)N(c3ccc(S(=O)(=O)Nc4nccs4)cc3)C2=O)cc1	1	-3	83*	-1	-35
Cc1ccc(S(=O)(=O)Nc2ccc3c(c2)C(=O)N([C@H](C)CO)C[C@H](C)[C@H](CN(C)Cc2ccc(Cl)c(Cl)c2)OCCCC[C@H](C)O3)cc1	-1	nt	nt	nt	nt
COCC#Cc1ccc2c(c1)O[C@H](CN(C)C(=O)CC1CC1)[C@H](C)CN([C@@H](C)CO)S2(=O)=O	3	0	nt	nt	nt
Cn1cc(Cl)c(-c2n[nH]c(=S)n2-c2ccc(F)cc2)n1	1	nt	-4	12	nt
SMILES	TcdB inh	BioA inh	PrP 5UTR inh	Y pestis TopoI	PrP 5UTR single
CCOc1ccccc1N(CC(=O)Nc1cccnc1)S(=O)(=O)c1ccc(C)cc1	1	nt	54*	20	-17
O=C(C[C@@H]1C[C@H]2c3cc(NC(=O)c4cccnc4)ccc3O[C@H]2[C@@H](CO)O1)NCc1cccnc1	0	22	nt	nt	nt
O=C(C[C@H]1CC[C@H](NS(=O)(=O)c2ccc(F)cc2)[C@H](CO)O1)NCc1ccccc1F	0	nt	nt	nt	nt
Cc1noc(C)c1NC(=O)Nc1ccc2c(c1)CC(=O)N([C@H](C)CO)C[C@@H](C)[C@H](CN(C)C(=O)Nc1ccccc1)O2	1	0	nt	nt	nt
C[C@@H]1CN([C@H](C)CO)C(=O)c2cc(NC(=O)CCCN(C)C)ccc2O[C@@H](C)CCCCO[C@H]1CN(C)Cc1ccccc1	0	-2	nt	nt	nt
CN(C)c1ccc2nc3ccc(=[N+](C)C)cc-3sc2c1	7	nt	-51	3	nt
CCN(CC)c1ccc2cc(-c3nc4ccccc4[nH]3)c(=O)oc2c1	nt	-10	58*	-7	66*
COc1cc2cc(C(=O)N3CC(COS(C)(=O)=O)c4ccc(O)cc43)[nH]c2c(OC)c1OC (stereo unspecified)	nt	nt	97*	-4	97*
COC(=O)C[C@H]1C[C@@H]2c3cc(N(C)C)ccc3O[C@@H]2[C@@H](CO)O1	-41	0	nt	nt	nt
Cc1ccc(/C=N/Nc2ccc(C(=O)O)cc2)s1	-2	1	63*	3	53*
O=c1oc2ccccc2c2c1cnc1ccccc12	1	1	64*	-2	-11
CCN(CCCl)c1cc(CN(C)C)cc(NC(=O)c2ccc(C(=O)Nc3cc(CN(C)C)cc(N(CC)CCCl)c3)cc2)c1	1	nt	95*	-46	91*
CCN(CC)C(=O)CSc1nc2ccccc2c(=O)n1CCC(=O)N1CCN(c2ccccc2)CC1	1	nt	56*	0	1
CC(=O)O[C@H]1[C@H]2O[C@]23[C@@H]2CC[C@]4(O)C[C@@H](O)CC[C@]4(C)C2CC[C@]3(C)[C@H]1c1ccc(=O)oc1 (stereo partly specified)	nt	0	94*	-3	91*
CCOC(=O)C1=CN(Cc2ccco2)S(=O)(=O)N(C)C1c1ccc2ccccc2c1 (stereo unspecified)	0	-1	55*	6	-7
COCC(=O)N1[C@H](CO)[C@@H](c2ccc(-c3cccc(OC)c3)cc2)C12CN(C(C)=O)C2	-1	nt	nt	nt	nt
O=C(NCc1ccccc1Cl)c1ccc[nH]1	2	-1	77*	2	23
CCCCCCCCCCCCCCCCCCNc1ccn(C2OC(COP(=O)(O)OCC3OC(n4cc(F)c(=O)[nH]c4=O)CC3O)C(O)C2O)c(=O)n1 (stereo unspecified)	1	nt	63*	28	8
Cc1ccc(Sc2cnc3ccccc3n2)cc1	nt	1	88*	-2	-83
CCN(CC)c1ccc(-c2nn3c(-c4n[nH]c5c4CCC5)nnc3s2)cc1	nt	-1	74*	-3	84*
COc1ccc(Cc2cnc(N)s2)cc1	1	nt	77*	-6	11
CCCC[C@@H](C)C[C@@H](C)C(=O)N(C)[C@@H](CC(C)C)C(=O)N[C@H](C(=O)N(C)[C@H](C(=O)N1C[C@@H](O)C[C@H]1C(=O)N1C(=O)C=C[C@@H]1C)C(C)C)C(C)OC(C)=O (stereo partly specified)	nt	4	85*	2	96*
CC(=O)Nc1ccc(Nc2cc(C)nc3c(-c4ccccc4)cnn23)cc1	nt	1	60*	-2	-4
O=C(C[C@H]1C[C@H]2c3cc(NC(=O)CC4CC4)ccc3O[C@H]2[C@H](CO)O1)NCc1ccc(-c2ccccc2)cc1	0	-3	nt	nt	nt
N#CC1=C(N)OC2=C(CN(Cc3ccccc3)C/C2=C\c2cccnc2)C1c1cccnc1 (stereo unspecified)	nt	26	-26	9	nt
CCCCc1cn(C[C@H]2CC[C@@H]([C@@H]3CC[C@H](Cn4cc(CCCC)nn4)O3)O2)nn1	1	1	-17	5	nt
O=C(/C=C/c1ccccc1)Nc1cccc(C(=O)O)c1	-1	nt	80*	6	82*
CC(C)NC(=O)Nc1cccc2c1O[C@H](CN(C)S(=O)(=O)c1cn(C)cn1)[C@@H](C)CN([C@H](C)CO)C2=O	0	-2	nt	nt	nt
Cc1cc(C)cc(CSc2ccc(S(=O)(=O)N3CCCC3)cn2)c1	0	-2	-9	47	nt
